This is a sample that favours compounds with a hit; in the whole collection about 7.5% have one here.
SMN2 splice up: SMN2 splice variant enhancement | HEK293 SMN2-luciferase splicing reporter, luminescence, 30-36 h | Potency, µM (highest dose often 46.1 µM), inactives show at the highest dose activity change, positive = activation, actives largely listed as activators | actives 2.8% (n = 210,000) | AID 1458; further: % of control where 0% means no effect; nearly all actives have a fitted effect of over 55% in size
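qHTS luciferase splicing reporter: luminescence rises when SMN2 exon 7 is included in transfected HEK293 cells. Compound exposure lasted 30-36 h at 37C, with 4.5 mM final sodium butyrate as control, followed by a ONE-Glo read.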
KinaseGlo FLuc: blocks Kinase-Glo luciferase, a counter-screen artifact; Q27757; Kinase-Glo luciferase, ATP luminescence, 8 min; Potency, µM (doses to about 38.3 µM), for the others: top-dose activity change, negative = inhibition, actives largely listed as inhibitors; actives 0.28% (n = 200,000); further: on the % scale 0 is the no-effect control and ±100 the full control effect; nearly all actives have a fitted effect of over 60% in size
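Inhibition of Kinase-Glo luciferase light generation was assessed at 10 uM ATP in pH 7.2 imidazole buffer, with luminescence measured after eight minutes at ambient temperature.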
FLuc counter: inhibits or activates purified firefly luciferase, miR-21 counter-screen; P08659; purified FLuc, Km substrates, luminescence inhibition; Potency, µM (highest dose often 57.5 µM), inactives show top-dose activity change, negative = inhibition, most hits filed as inhibitors; actives 6.9% (n = 360,000);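 further: plate controls were vehicle for no effect and reference inhibitor for full effect; nearly all actives have a fitted effect of over 55% in size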
Target sequence (P08659 whole entry, looked up): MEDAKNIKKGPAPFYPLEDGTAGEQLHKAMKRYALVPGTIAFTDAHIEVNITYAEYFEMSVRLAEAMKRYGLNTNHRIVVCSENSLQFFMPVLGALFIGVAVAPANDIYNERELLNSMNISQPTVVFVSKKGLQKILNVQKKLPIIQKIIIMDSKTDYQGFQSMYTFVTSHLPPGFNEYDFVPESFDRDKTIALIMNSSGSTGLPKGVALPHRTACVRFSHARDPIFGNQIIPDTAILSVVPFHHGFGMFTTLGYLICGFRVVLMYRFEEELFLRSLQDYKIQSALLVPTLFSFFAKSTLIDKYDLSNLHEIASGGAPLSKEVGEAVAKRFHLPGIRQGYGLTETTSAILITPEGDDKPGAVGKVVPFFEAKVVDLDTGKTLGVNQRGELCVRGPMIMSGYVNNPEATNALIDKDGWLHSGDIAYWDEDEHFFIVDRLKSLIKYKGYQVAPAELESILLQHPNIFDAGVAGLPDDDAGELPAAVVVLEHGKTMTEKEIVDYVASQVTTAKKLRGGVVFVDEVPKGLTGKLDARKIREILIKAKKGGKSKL
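Purified P. pyralis luciferase, 10 nM final, with Km-level 10 uM D-luciferin and 10 uM ATP in 50 mM Tris acetate pH 7.5, 10 mM Mg acetate, 0.01% Tween-20, 0.05% BSA; 6-point qHTS titration about 60 µM downward; luminescence read.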
Rab9 promoter act: Rab9 promoter activation; actives 2.8% (n = 320,000); AID 485297; Huh7 Rab9 promoter-luciferase reporter, luminescence, 24 h; Potency, µM (series often up to 9.22 µM), for the others: at the top dose activation, negative = inhibition, usual class: activators; further: % of control where 0% means no effect; nearly all actives have a fitted effect of over 60% in size
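Steps: seed 1500 Huh7 Rab9-luc cells per well, rest 2 h at 37 °C; add compound in DMSO; incubate 24 h; add luciferase reagent, 10 min ambient; read luminescence.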
ELG1 genotoxic: inducers of genotoxicity in HEK293T ELG1-luciferase cells. AID 504466. Potency, µM (highest dose often 46 µM), for inactives: top-dose activity change, positive = activation, most hits filed as activators. actives 1.3% (n = 330,000). HEK293T ELG1-luciferase reporter, luminescence, 16 h; further: % of control where 0% means no effect; nearly all actives have a fitted effect of over 60% in size
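Genotoxic stress is detected as increased luminescence from luciferase-tagged ELG1 in HEK293T cells, measured with ONE-Glo after a 16 hr treatment at 37 °C.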
NPC1 prom act: activates the NPC1 promoter. Huh7 NPC1 promoter luciferase reporter, 24 h. Potency, µM (highest dose often 9.22 µM), for the others: top-dose activation, most hits filed as activators. actives 2.4% (n = 320,000); further: % of control where 0% means no effect; nearly all actives have a fitted effect of over 60% in size
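Stable NPC1-promoter luciferase Huh7 line; cpd (DMSO) 24 h, 37 °C, 5% CO2; Amplite luciferase reagent 10 min RT; luminescence readout. qHTS format.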
* = called active by the depositor; u = inconclusive; x = not tested or not shown; [ ] = dose if it differs, or a comment. The call rests on the fitted dose curve; in most records, active means well fitted curve in the direction sought with a large enough effect; inconclusive means small, poorly fitted or top-dose-only effect, or another doubt; inactive means no such curve, though single readings can be large; an effect the other way counts as inactive or inconclusive. Potency means the concentration at half of the fitted maximal effect.

SMILES	SMN2 splice up	KinaseGlo FLuc	FLuc counter	Rab9 promoter act	ELG1 genotoxic	NPC1 prom act
COc1ccc(N/C=C/C(=O)c2sc(-c3ccccc3)nc2C)cc1	-14%	-1%	6.7µM*	-2%	-6%	-2%
Cc1cc(C)nc(Nc2ccc(O)cc2)n1	x	x	-6%	-7%	2%	-2%
COc1ccc(-c2nc(CN3CCN(Cc4ccccc4)CC3)c(C)o2)cc1	x	x	-20%	-5%	-6%	-3%
Cc1ccc(-c2nnc(Nc3ccccc3)o2)cc1	0.4µM*	13µM*	0.15µM*	0.13µM*	0.15µM*	u
CC(C)c1ccc(C2=CC(c3cccc(Cl)c3)n3c(nc4ccccc43)N2)cc1 (stereo unspecified)	x	x	21µM*	x	x	x
CCC(C)C(NC(=O)c1ccccc1NC(=O)c1ccc(C)cc1)C(=O)O (stereo unspecified)	x	x	u	-6%	10%	18%
Cn1nnnc1SCc1cccc(CSc2nnnn2C)n1	14%	-7%	7%	5%	u	1%
COc1ccc(-c2csc(Nc3cccnc3)n2)cc1	7%	3%	6µM*	x	x	x
CCn1cc(-c2cc(C(=O)O)c3ccccc3n2)c(C)n1	-11%	-4%	9.5µM*	-2%	1%	-4%
Cc1ccc(NC(=O)C(C)OC(=O)COc2cccc(C(F)(F)F)c2)cc1 (stereo unspecified)	x	x	1%	-3%	-2%	-6%
O=C(COc1ccccc1)Nc1ccccc1OCc1cc(=O)n2ccccc2n1	x	x	-5%	x	x	x
CCN1CCN(c2cc(C)c3cc(NC(=O)c4cc(Br)ccc4Cl)ccc3n2)CC1	8%	x	2%	x	x	x
COc1ccc(C(=O)/C=C\N2CCOCC2)cc1	x	-10%	24µM*	15%	u	14%
Cn1c2ccccc2c(=O)c2cc(C#Cc3ccc(N)cc3)ccc21	x	x	6µM*	u	6%	u
CC(NC(=O)c1ccc2c(c1)sc1nc(-c3ccccc3)cn12)C12CC3CC(CC(C3)C1)C2 (stereo unspecified)	x	x	0%	x	x	x
CCOc1ccc(/C=C/C(=O)Nc2sc3c(c2C(=O)OC)C(C(=O)OC)CC3)cc1 (stereo unspecified)	-3%	x	u	x	x	x
O=C(CSc1ncc(-c2ccc(F)cc2)n1Cc1ccco1)Nc1ccc2c(c1)OCO2	-1%	-2%	19µM*	x	x	x
CCc1nnc(NC(=O)CC(C)c2ccccc2)s1 (stereo unspecified)	x	x	0%	-6%	4%	-2%
S=C(NCCc1ccccc1)Nc1cnc2ccccc2c1	u	3%	27µM*	u	u	25%
Cc1nc2cc(-c3ccc(F)cc3)[nH]n2c(=O)c1C	x	x	8.5µM*	u	16µM*	2µM*
CCCCC(=O)Oc1ccc2oc(-c3ccc(OC)cc3)cc(=O)c2c1	28%	x	u	x	x	x
C=CCOc1ccc(C2NC(=S)NC3=C2CCc2ccccc23)cc1 (stereo unspecified)	x	x	6µM*	-11%	24%	1%
O=C(Nc1cccc(S(=O)(=O)NC2=NCCC2)c1)c1c(F)cccc1Cl	x	x	-1%	1%	0%	1%
COc1ccc(-c2noc(N3CCCC(C(=O)Nc4ccc(C(C)=O)cc4)C3)n2)cc1 (stereo unspecified)	x	x	11µM*	27%	3%	23%
O=C(/C=C/c1ccccc1)c1cccs1	x	-16%	x	x	x	x
SMILES	SMN2 splice up	KinaseGlo FLuc	FLuc counter	Rab9 promoter act	ELG1 genotoxic	NPC1 prom act
O=C(NNC(=O)c1cccc2ccccc12)c1ccc(-c2ccccc2)cc1	-32%	0%	2%	-5%	5%	-3%
Cc1cc(=O)oc2cc(NC(=O)c3ccccc3C(=O)O)ccc12	x	x	11µM*	-2%	-3%	2%
COc1ccc(-n2nnnc2SCC(=O)NC(=O)Nc2ccc3c(c2)OCCO3)cc1	-16%	20%	19µM*	27%	u	19%
N#CC(Cc1ccc(OC(F)F)cc1)c1nc2ccccc2[nH]1 (stereo unspecified)	u	-4%	8.5µM*	u	u	u
COc1cc(CNc2ccc(CNc3ncn[nH]3)cc2)cc(Cl)c1OCc1ccccc1	x	0%	0%	19%	-1%	12%
O=C(O)c1ccc(/C=C/c2nc3ccccc3c(=O)[nH]2)cc1	x	x	15µM*	-5%	-3%	12%
